# Biological target: ZNF721 full-length (Homo sapiens, UniProt Q8TF20-2 1-923)
# Test: HT-SELEX; 20 mM HEPES pH 7, 140 mM KCl, 5 mM NaCl, 1 mM K2HPO4, 2 mM MgSO4, 100 uM EGTA, ZnSO4, 0.1% Tween20; room temperature, 1 h; high values mean tight binding
# Settings: protein: ivt; tags: eGFP (N-terminal); dsDNA, one strand shown
# In short: (§1)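 A tagged transcription factor, either full-length or its DNA-binding-domain fragment, was made in HEK293 lysate or cell-free extract, immobilised on beads and incubated with a randomized 40-base DNA library for 1 h at room temperature in HEPES/KCl low-stringency buffer containing Tween20. Washed beads were heat-eluted, and the bound DNA was PCR-amplified over successive cycles and Illumina-sequenced at ~3 million 60 bp reads per sample. The binding signal is the relative k-mer count in selected reads, where a higher value means tighter binding.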
# Chain of ZNF721 full-length (Q8TF20 other isoform, or with tags, fused parts or gaps): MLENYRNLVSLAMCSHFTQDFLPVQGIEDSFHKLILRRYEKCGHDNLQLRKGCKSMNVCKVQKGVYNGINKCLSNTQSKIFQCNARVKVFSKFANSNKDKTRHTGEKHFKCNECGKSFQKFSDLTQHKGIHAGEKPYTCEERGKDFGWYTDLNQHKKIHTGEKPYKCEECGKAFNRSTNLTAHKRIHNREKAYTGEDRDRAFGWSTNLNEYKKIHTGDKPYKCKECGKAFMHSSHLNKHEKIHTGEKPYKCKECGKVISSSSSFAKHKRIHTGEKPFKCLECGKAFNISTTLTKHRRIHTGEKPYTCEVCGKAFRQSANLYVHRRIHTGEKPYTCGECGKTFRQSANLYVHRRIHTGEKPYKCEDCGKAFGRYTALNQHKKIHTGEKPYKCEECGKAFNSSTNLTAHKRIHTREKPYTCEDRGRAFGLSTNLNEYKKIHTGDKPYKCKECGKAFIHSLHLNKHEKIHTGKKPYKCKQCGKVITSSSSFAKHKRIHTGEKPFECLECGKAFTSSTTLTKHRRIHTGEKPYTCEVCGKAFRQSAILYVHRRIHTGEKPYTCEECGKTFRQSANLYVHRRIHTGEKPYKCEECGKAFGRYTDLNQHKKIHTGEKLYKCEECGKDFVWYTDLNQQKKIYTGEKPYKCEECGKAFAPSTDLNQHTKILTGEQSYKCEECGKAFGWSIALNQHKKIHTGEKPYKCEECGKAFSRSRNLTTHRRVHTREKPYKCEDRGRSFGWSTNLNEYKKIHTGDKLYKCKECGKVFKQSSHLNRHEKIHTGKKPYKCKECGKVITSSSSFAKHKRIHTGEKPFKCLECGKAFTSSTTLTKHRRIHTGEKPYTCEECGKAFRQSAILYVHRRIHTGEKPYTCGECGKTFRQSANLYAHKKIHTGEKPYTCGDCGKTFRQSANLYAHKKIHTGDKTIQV
row,Sequence,binding signal [relative 10-mer count]
1,TCCCCACCCA,0.122
2,GCCCACCCCC,0.215
3,AAACAAGCAG,0.212
4,CTCCCCCGCC,0.118
5,CGCACCACCC,0.108
6,AACAAAAAAA,0.116
7,CCCCACCACC,0.447
8,CGCCCCCACC,0.19
9,ACCCCGACCC,0.102
10,CACCGCCCCC,0.171
11,CCCGTCCCCC,0.187
12,CCACCCCAAC,0.162
13,CCCCGCCCCA,0.196
14,CCCGCCCTCC,0.158
15,ACCCTCCCAC,0.119
16,AAAAGCATAC,0.149
17,CTCCCCACCC,0.198
18,CCACCGCCAC,0.12
19,AACCACCCCC,0.106
20,CACCCACCCG,0.132

row,Sequence,binding signal [relative 10-mer count]
1,ATCCCACCCC,0.123
2,CCCCCACACC,0.231
3,AAAACAAGCA,0.157
4,CACCCTACCC,0.107
5,CAACCCACCC,0.171
6,CACCTCCCCC,0.188
7,GGGGGGTGGA,0.145
8,GCCACCACCC,0.106
9,GTGGGTGGGA,0.137
10,AGGTGGGTGG,0.149
11,CCCCCCGTCC,0.134
12,AAAAAGCTAT,0.425
13,CACCCCATCC,0.11
14,AGGGTGGGGG,0.202
15,AGCGTCTCCT,0.109
16,CACCCCCACC,0.308
17,ACCCCACCAC,0.199
18,CCCCCAACCC,0.233
19,CCTCCCCTCC,0.155
20,CCCCCCTCCC,0.304

# Biological target: ZNF721 DBD1 (Homo sapiens, UniProt Q8TF20-2 29-461)
# Test: as above
# Settings: protein: ivt; tags: eGFP (N-terminal); dsDNA, one strand shown
# In short: as §1
# Chain of ZNF721 DBD1 (Q8TF20 17-449): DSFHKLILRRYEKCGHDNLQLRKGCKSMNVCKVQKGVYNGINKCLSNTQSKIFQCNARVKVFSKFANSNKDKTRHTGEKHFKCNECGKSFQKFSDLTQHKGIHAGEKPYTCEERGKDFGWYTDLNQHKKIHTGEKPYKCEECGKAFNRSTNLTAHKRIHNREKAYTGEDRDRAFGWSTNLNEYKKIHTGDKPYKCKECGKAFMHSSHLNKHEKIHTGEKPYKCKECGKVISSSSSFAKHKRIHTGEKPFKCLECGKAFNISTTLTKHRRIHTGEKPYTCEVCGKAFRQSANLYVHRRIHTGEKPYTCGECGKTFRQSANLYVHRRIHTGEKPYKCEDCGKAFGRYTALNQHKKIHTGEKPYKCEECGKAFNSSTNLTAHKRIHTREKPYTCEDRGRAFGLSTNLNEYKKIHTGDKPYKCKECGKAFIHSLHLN
row,Sequence,binding signal [relative 10-mer count]
1,TCCCCACCCA,0.00495
2,GCCCACCCCC,0.00876
3,AAACAAGCAG,0.00908
4,CTCCCCCGCC,0.0056
5,CGCACCACCC,0.00381
6,AACAAAAAAA,0.0078
7,CCCCACCACC,0.0213
8,CGCCCCCACC,0.00945
9,ACCCCGACCC,0.00284
10,CACCGCCCCC,0.00803
11,CCCGTCCCCC,0.00771
12,CCACCCCAAC,0.00601
13,CCCCGCCCCA,0.0067
14,CCCGCCCTCC,0.00803
15,ACCCTCCCAC,0.00734
16,AAAAGCATAC,0.0247
17,CTCCCCACCC,0.00936
18,CCACCGCCAC,0.00394
19,AACCACCCCC,0.00303
20,CACCCACCCG,0.0039

row,Sequence,binding signal [relative 10-mer count]
1,ATCCCACCCC,0.00573
2,CCCCCACACC,0.00821
3,AAAACAAGCA,0.00638
4,CACCCTACCC,0.00408
5,CAACCCACCC,0.00532
6,CACCTCCCCC,0.00798
7,GGGGGGTGGA,0.00615
8,GCCACCACCC,0.00413
9,GTGGGTGGGA,0.00729
10,AGGTGGGTGG,0.00642
11,CCCCCCGTCC,0.00491
12,AAAAAGCTAT,0.225
13,CACCCCATCC,0.00372
14,AGGGTGGGGG,0.0102
15,AGCGTCTCCT,0.0353
16,CACCCCCACC,0.0129
17,ACCCCACCAC,0.00738
18,CCCCCAACCC,0.00775
19,CCTCCCCTCC,0.00812
20,CCCCCCTCCC,0.0139

# Biological target: ZNF721 DBD2 (Homo sapiens, UniProt Q8TF20-2 395-923)
# Test: as above
# Settings: protein: ivt; tags: eGFP (N-terminal); dsDNA, one strand shown
# In short: as §1
# Chain of ZNF721 DBD2 (Q8TF20 383-911): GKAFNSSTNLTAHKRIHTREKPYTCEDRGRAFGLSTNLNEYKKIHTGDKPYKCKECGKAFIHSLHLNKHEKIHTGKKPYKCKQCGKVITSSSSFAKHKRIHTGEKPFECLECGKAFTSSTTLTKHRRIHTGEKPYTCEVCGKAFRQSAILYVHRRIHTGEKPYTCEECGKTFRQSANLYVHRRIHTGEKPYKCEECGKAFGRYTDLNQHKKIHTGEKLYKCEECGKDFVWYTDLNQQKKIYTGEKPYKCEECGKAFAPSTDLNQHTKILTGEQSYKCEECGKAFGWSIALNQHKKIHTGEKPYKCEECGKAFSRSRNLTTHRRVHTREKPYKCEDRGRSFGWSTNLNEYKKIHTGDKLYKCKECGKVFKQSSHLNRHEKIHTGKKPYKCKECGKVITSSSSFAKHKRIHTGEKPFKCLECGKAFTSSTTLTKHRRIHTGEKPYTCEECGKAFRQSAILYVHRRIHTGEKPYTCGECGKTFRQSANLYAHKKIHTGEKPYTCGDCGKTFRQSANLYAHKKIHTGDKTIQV
row,Sequence,binding signal [relative 10-mer count]
1,TCCCCACCCA,0.00431
2,GCCCACCCCC,0.00779
3,AAACAAGCAG,0.149
4,CTCCCCCGCC,0.00216
5,CGCACCACCC,0.00695
6,AACAAAAAAA,0.069
7,CCCCACCACC,0.00767
8,CGCCCCCACC,0.00515
9,ACCCCGACCC,0.0012
10,CACCGCCCCC,0.003
11,CCCGTCCCCC,0.0018
12,CCACCCCAAC,0.00659
13,CCCCGCCCCA,0.00228
14,CCCGCCCTCC,0.0018
15,ACCCTCCCAC,0.00587
16,AAAAGCATAC,0.039
17,CTCCCCACCC,0.00395
18,CCACCGCCAC,0.00599
19,AACCACCCCC,0.00276
20,CACCCACCCG,0.00264

row,Sequence,binding signal [relative 10-mer count]
1,ATCCCACCCC,0.00168
2,CCCCCACACC,0.00779
3,AAAACAAGCA,0.0831
4,CACCCTACCC,0.00491
5,CAACCCACCC,0.00623
6,CACCTCCCCC,0.00443
7,GGGGGGTGGA,0.00407
8,GCCACCACCC,0.00204
9,GTGGGTGGGA,0.00563
10,AGGTGGGTGG,0.00443
11,CCCCCCGTCC,0.00288
12,AAAAAGCTAT,0.00192
13,CACCCCATCC,0.00575
14,AGGGTGGGGG,0.00563
15,AGCGTCTCCT,0.194
16,CACCCCCACC,0.0102
17,ACCCCACCAC,0.00407
18,CCCCCAACCC,0.00168
19,CCTCCCCTCC,0.0132
20,CCCCCCTCCC,0.00372

# — article PMC13541613, “GHT-SELEX demonstrates unexpectedly high intrinsic sequence specificity and complex DNA binding of many human transcription factors”
